# D2 PAM-1 – positively modulates the human D2 dopamine receptor allosterically. P14416. HEK293 T-REx D2, calcium flux, EC20 dopamine potentiation. hit rate 0.34% among 340,000. potentiation, % at 10 µM;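 active = potentiation over 3 SD above the plate norm, cut at about 30% in these data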
# Target sequence (P14416 whole entry, looked up): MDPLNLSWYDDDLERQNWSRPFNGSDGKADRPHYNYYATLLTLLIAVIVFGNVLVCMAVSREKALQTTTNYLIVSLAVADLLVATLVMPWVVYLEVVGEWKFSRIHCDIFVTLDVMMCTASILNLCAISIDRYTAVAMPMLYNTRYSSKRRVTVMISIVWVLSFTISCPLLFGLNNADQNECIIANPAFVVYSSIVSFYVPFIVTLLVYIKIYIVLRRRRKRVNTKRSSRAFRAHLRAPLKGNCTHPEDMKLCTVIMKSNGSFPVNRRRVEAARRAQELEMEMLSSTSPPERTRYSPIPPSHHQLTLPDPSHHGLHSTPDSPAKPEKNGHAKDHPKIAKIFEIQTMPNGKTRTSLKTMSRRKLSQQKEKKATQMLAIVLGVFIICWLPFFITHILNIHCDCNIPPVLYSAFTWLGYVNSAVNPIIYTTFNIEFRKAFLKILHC
#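 Potentiation of an EC20 dopamine calcium response measured kinetically over 180 s, after a preceding 180 s compound-only read flagging agonists. Cells: inducible Hek293 Trex D2 line, 4000/well, cultured overnight at 30 C before dye loading.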
# D2 PAM-2 – human D2 receptor positive allosteric modulation; P14416; DiscoveRx D2 beta-arrestin cells, luminescence, 90 min; 100% = 57 uM dopamine signal; potentiation, % (concentration not given with the values); hit rate 0.23% among 360,000; AID 624464; in the data active = potentiation above about 50%; inconclusive = mostly about 30% to 49%
#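 PathHunter beta-arrestin assay in DiscoveRx D2 cells. Compounds were added with an EC20 of dopamine (50 nM final) for 90 min at 37 deg C. Luminescence was read 1 h after detection reagent, with 57 uM dopamine as the EC100 control.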
# D2 ag-1 – activates the human D2 dopamine receptor; P14416; DiscoveRx PathHunter D2 beta-arrestin, luminescence, 90 min; 100% = 57 uM dopamine signal; activation, % (test concentration not listed); hit rate 0.084% among 360,000; AID 624465; in the data active = activation above about 40%; inconclusive = between about 15% and that limit
#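 DiscoveRx PathHunter D2 beta-arrestin cells (2,100/well) attached overnight, then compound-stimulated 90 min at 37 C in HBSS/10 mM HEPES/0.1% Tween-20 buffer; beta-galactosidase complementation read by luminescence after 1 h at ambient temperature. Dopamine 57 uM final (EC100) as control.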
# D2 antagonist – D2 dopamine receptor (human) antagonism; hit rate 2% among 340,000; HEK293 TREx D2 cells, calcium flux, dopamine EC80; P14416; inhibition, % at 10 µM; AID 485344; in the data active = inhibition above about 30%; inactive = below that, where a call was filed
#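 Overnight-induced (tetracycline, 30 C) HEK293 T-REx cells carrying force-coupled D2 receive a no-wash calcium dye, then compound, then EC80 dopamine at 180 s; signals are read kinetically throughout.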
# D2 ag-2 – agonists of human D2 dopamine receptor. activation, % at 2 µM. AID 485358. P14416. HEK293 T-REx D2 cells, calcium flux agonist mode. hit rate 0.53% among 340,000;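 active = activation over 3 SD above normal in the single-dose calcium agonist read, cut at about 30% in these data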
#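 Calcium-flux readout, 1 cycle/sec over 180 s following compound pin transfer, in inducible HEK293 Trex D2 cells (force-coupled); dopamine controls included. Positive calcium responses during this window marked compounds as potential agonists.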
# Numbers stand for hits; - = inactive; ? = inconclusive; . = no result given. Rows were chosen to be rich in hits. Some 2.4% of all compounds tested hit in one or more screens of this group.
SMILES,D2 PAM-1,D2 PAM-2,D2 ag-1,D2 antagonist,D2 ag-2
Cn1c(=O)c2c(-c3ccccc3)n(-c3ccccc3Br)cc2n(C)c1=O,.,-,-,.,.
O=Nc1c(O)ccc2cc(S(=O)(=O)O)ccc12,.,100.4,?,.,.
C=CCNC(=O)c1oc2ccc(S(=O)(=O)N3CCCCC3)cc2c1C,-,-,-,-,-
CC1CCc2nc(NC(=O)CN3CCN(Cc4ccc5c(c4)OCO5)CC3)sc2C1 (stereo not given),-,-,-,72,-
COc1ccc(-n2nc(C(=O)Nc3ccc(C)cn3)c3c4ccccc4n(C)c3c2=O)cc1,-,.,.,.,-
N=C(N)SCc1nc2ccccn2c1Br,-,-,-,-,-
Cc1cccc(NC(=O)c2ccc(F)c(S(=O)(=O)NCc3ccco3)c2)c1,-,-,-,33,-
COc1ccccc1NS(=O)(=O)c1ccc(NN=C2CCCC2)c([N+](=O)[O-])c1,-,-,-,34,-
COc1cccc(NC(=O)C2C3C=CC(O3)C2C(=O)NCc2cccnc2)c1 (stereo not given),-,-,-,44,-
Cc1ccccc1NC(=O)c1ccno1,-,-,-,32,-
O=C(COc1cccnc1[N+](=O)[O-])Nc1ccc(F)cc1,.,-,-,.,.
CCNC(=O)c1ccccc1SCC(=O)Nc1ccc(F)cc1,35,-,-,-,-
COc1cc(OC)cc(C(=O)N2CCN(c3ccccc3F)CC2)c1,-,-,-,31,-
c1ccc(Cc2ccc(OCCN3CCOCC3)cc2)cc1,-,-,-,-,-
COC(C[C@H]1O[C@@H]1[C@@H](O)[C@H](C)OCc1ccccc1)OC,-,-,-,36,-
CCCCNC(=O)C1CCC(CNS(=O)(=O)c2ccc(Cl)cc2)CC1 (stereo not given),-,.,.,.,-
N/C(=N\OC(=O)c1cccc(F)c1)c1cccc([N+](=O)[O-])c1,.,85,?,.,.
CCCCN(Cc1cc2ccccc2[nH]c1=O)C(=O)c1cccc(Cl)c1,-,.,.,.,-
O=C(CSc1n[nH]c(-c2ccco2)n1)Nc1ccccc1Cl,-,-,-,30,-
O=C(CCc1ccccc1)NNC(=O)Nc1ccccc1,-,-,-,44,-
O=C(CN1CCc2ccccc2C1)N1CCN(S(=O)(=O)c2ccccc2)CC1,-,-,-,-,35
CCNC(=O)CC1C(=O)N(CC)C(=S)N1NC(=O)c1ccc(Cl)cc1 (stereo not given),-,-,-,-,-
COc1ccc(CC(=O)Nc2cc(-c3cn4cccnc4n3)ccc2C)cc1OC,-,.,.,.,.
O=C(N/N=C/c1cccc2ccccc12)c1cccnc1,-,-,-,37.3,-
CCN(CCO)C(=S)Nc1cc(S(=O)(=O)N(C)C)ccc1C,-,-,-,51,-
SMILES,D2 PAM-1,D2 PAM-2,D2 ag-1,D2 antagonist,D2 ag-2
CC(C)C(C(=O)Nc1ccccc1)N1C(=O)c2ccccc2C1=O (stereo not given),-,-,-,-,-
CC(C)[C@H](NC(=O)c1ccco1)C(=O)Nc1ccc(OC(F)F)cc1,-,-,-,-,-
O=C(C(=O)c1cccnc1)c1cccnc1,-,-,-,.,.
C=CCOc1ccccc1CN1CCC(CO)(CCOc2ccccc2)CC1,-,-,-,63.8,-
N#Cc1nc(COc2ccccc2Cl)oc1NCc1ccc(F)cc1,-,-,-,-,-
CCc1nnc(NC(=O)c2ccc(COc3ccc(C)cc3)o2)s1,-,-,-,30,-
COc1ccc(S(=O)(=O)N2CC(=O)Nc3ccccc32)cc1Cl,60,-,-,-,-
N/C(=N\OC(=O)c1ccc(Cl)cc1[N+](=O)[O-])c1ccccn1,-,-,63,-,-
Cc1nc2c(-c3ccccc3)c(C)nn2c(C)c1CCC(=O)N1CCOCC1,32,-,-,-,-
CCc1nn2c(=O)cc(COc3ccc(/C=C(\C#N)C(=O)Nc4ccc(C)cc4)cc3)nc2s1,-,.,.,.,-
COc1ccc(CN(C)C(=O)CNC(=O)c2cccs2)c(OC)c1,-,-,-,-,-
COc1ccc(N2CCN(C(c3cccs3)C(C)NC(=O)C(=O)N3CCOCC3)CC2)cc1 (stereo not given),-,-,-,-,-
O=C(c1ccc(F)cc1)N1CCC(C(=O)N2CCN(Cc3ccc4c(c3)OCO4)CC2)CC1,-,-,-,30.5,-
O=C(Oc1ccccc1C(=O)N1CCOCC1)c1cccc(Br)c1,-,-,-,47,-
O=C(N/N=C\c1c(O)ccc2ccccc12)c1cncc(Br)c1,-,-,-,-,66
O=C(CSc1nc2ccc(N3CCOCC3)cc2c(=O)n1CCc1ccccc1)NCC1CCCO1 (stereo not given),.,-,-,41,-
Cc1ccccc1/C(N)=N/OC(=O)/C=C/c1ccccc1,-,87,?,-,-
C/C(=N\NC(=O)c1ccc(C)cc1C)c1ccc(-n2ccnc2)cc1,-,-,-,-,-
COc1ccccc1C(=O)O/N=C(/c1ccncc1)c1ccc([N+](=O)[O-])cc1,-,100,?,-,-
COc1cccc2c1OC1(C)CC2/C(=C(\C)O)C(=O)N1 (stereo not given),-,-,-,51,-
Cc1cccc(-c2noc(-c3ccccc3NC(=O)C3CC(=O)N(c4ccccc4C)C3)n2)c1 (stereo not given),-,.,.,.,-
Cc1oc2ccc(O)c(CN3CCCCCC3)c2c1C(=O)Nc1cccc(C(F)(F)F)c1,-,.,.,.,-
COC(CNS(=O)(=O)c1ccc(Cl)cc1)c1ccccc1 (stereo not given),-,-,-,-,-
COc1cccc(OC)c1OCCCN1CCC(Cc2ccccc2)CC1,-,-,-,88.8,-
O=S(=O)(c1ccsc1)N1CC=C(c2ccccc2)CC1,-,-,-,35,36
SMILES,D2 PAM-1,D2 PAM-2,D2 ag-1,D2 antagonist,D2 ag-2
C[C@@H]1CN([C@H](C)CO)C(=O)CCCn2nncc2CO[C@H]1CN(C)S(=O)(=O)c1ccc(-n2cccn2)cc1,.,-,-,.,.
Cc1nnc(N/N=C/c2cccc(C(F)(F)F)c2)n1N,-,-,-,-,-
O=C(O)c1cccc(-n2c(-c3cnccn3)n[nH]c2=S)c1,-,-,-,30,-
CCCN(CCC)C(=O)c1ccc2c(c1)N(CC)C(=O)c1ccccc1S2(=O)=O,-,-,-,-,-
COC(=O)c1ccc(NC(=O)COc2cccc(-n3cnnn3)c2)cc1,-,-,-,-,-
Cc1ccc(C)c(Nc2nn3c(=O)c4ccc(C(=O)NCc5cccs5)cc4nc3s2)c1,-,.,.,.,-
Cc1ccc(C)c(C(=O)N(Cc2nc(-c3ccc(Cl)cc3)no2)C(C)C)c1,-,-,-,40,-
N/C(=C\C(=O)c1cc(Cl)ccc1O)C(Cl)(Cl)Cl,-,-,-,-,-
Clc1ccc2oc(-c3ccccn3)nc2c1,-,-,-,-,-

# Screens as filed in PubChem BioAssay.
